For assay [1], the system named is PRMT1 (protein arginine N-methyltransferase 1). Description: small molecules binding arginine methyltransferase PRMT1 – biochemical, small-molecule microarray, 635 nm fluorescence, primary screen (AID 1088).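 Note: binding of Prmt1 protein to compounds spotted on small-molecule microarray slides.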 The settings on record: higher = more signal.
Assay [2] in a line: growth effects on S. cerevisiae YJM789 – YJM789 clinical isolate, OD600, 24 h, basal, primary screen (AID 1089).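 Note: growth of clinical yeast isolate S. cerevisiae YJM 789 seeded 1000 cells per well; test concentration not given here.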 The settings on record: higher = more signal, called active from +8 up or from −8 down.
Assay [3] is described as follows: S. pombe growth modifiers, basal conditions – strain 972, OD600, 24 h, no modulator, primary screen (AID 1090).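 Note: basal condition with compound alone and no growth modifier present; test concentration not given here.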 The settings on record: S. pombe 972 growth, higher = more signal, called active from +8 up or from −8 down.
Assay [4] is described as follows: budding yeast growth modifiers under rapamycin – strain BY4716, OD600, 96 h, primary screen (AID 1091). Note: test concentration not given here. The settings on record: S. cerevisiae BY4716 + rapamycin, higher = more signal, called active from +8 up or from −8 down.
Assay [5] deals with Torsin-1A-interacting protein 2 (Homo sapiens) (UniProt Q8NFQ8). As to the kind of experiment: small molecules binding lysate-expressed LULL1 – cell lysate, human LULL1 lysate, 635/667 nm fluorescence, primary screen (AID 1092).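 Note: probe is lysate of COS7 cells overexpressing human LULL1; score merges per-feature 667 nm fluorescence with signal-to-noise.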 As to conditions: small-molecule microarray, hLULL1 lysate binding, 635 nm fluorescence; higher = more signal.
Assay [6] is described as follows: optical density change of DRC41 E. coli – strain DRC41, OD650, 24 h, E. coli filamentation project, primary screen (AID 1093).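 Note: MC1000 strain lacking acrAB efflux and sulA so SOS filamentation is blocked; test concentration not given here.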 As to conditions: E. coli DRC41 growth, higher = more signal, called active from +8 up or from −8 down.
Assay [7] in a line: probe aLefty2 binding to arrayed compounds – biochemical, biotinylated probe, 635/667 nm fluorescence, primary screen (AID 1094).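 Note: score merges spot fluorescence near 667 nm with spot signal-to-noise ratio.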 As to conditions: small-molecule microarray, higher = more signal.
Assay [8] concerns Noggin (protein binding on small-molecule microarray). Description: small molecules binding Noggin protein – biochemical, 635/667 nm fluorescence, primary screen (AID 1095).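 Note: score merges 667 nm feature fluorescence with signal to noise over triplicate slides.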 As to conditions: 635 nm fluorescence, higher = more signal.
For assay [9], the target named is Neurogenic locus notch homolog protein 3 (Homo sapiens) (UniProt Q9UM47). As to the kind of experiment: small molecules binding NOTCH3 protein – biochemical, 635/667 nm fluorescence, primary screen (AID 1096). As to conditions: small-molecule microarray, 635 nm fluorescence, higher = more signal.
A short description of assay [10]: probe aEGFR binding to arrayed compounds – biochemical, biotinylated probe, 635/667 nm fluorescence, primary screen (AID 1097).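 Note: probe is a biotinylated anti-EGFR antibody binding compounds printed on slides; score combines fluorescence near 667 nm and signal to noise of each spot.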 As to conditions: small-molecule microarray, higher = more signal.
The subject of assay [11] is Plasmodium falciparum Sir2 (PF13_0152, Sir2A). As to the kind of experiment: Plasmodium falciparum Sir2A binding compounds – biochemical, small-molecule microarray, 635 nm fluorescence, primary screen (AID 1098).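 Note: score merges spot fluorescence intensity with its signal-to-noise ratio.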 As to conditions: fluorescence 635 nm, higher = more signal.
Assay [12] can be described thus: probe aDKK1 binding to arrayed compounds – biochemical, biotinylated probe, 635/667 nm fluorescence, primary screen (AID 1099).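 Note: score merges 667nm spot fluorescence with signal to noise across triplicate slides; reference of the scale not given here.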 The settings on record: small-molecule microarray, higher = more signal.
Assay [13] is described as follows: probe aCHRDL2 binding to arrayed compounds – biochemical, biotinylated probe, 635/667 nm fluorescence, primary screen (AID 1100). As to conditions: small-molecule microarray, higher = more signal.
A short description of assay [14]: change in splice reporter luminescence, either direction, cell-based, HEK293, spliceosome inhibition project, primary screen (AID 1101).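 Note: HEK293 cells carrying a splicing-competent luciferase reporter gene; test concentration not given here.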 As to conditions: HEK293 splicing luciferase reporter, 24 h, higher = more signal, called active from +8 up or from −8 down. For orientation: In a reporter assay the amount or activity of a reporter protein is the signal.
Assay [15] concerns the target Fibroblast growth factor 10 (Homo sapiens) (UniProt O15520). Description: compounds binding fibroblast growth factor 10 – biochemical, small-molecule microarray, 635 nm fluorescence, primary screen (AID 1102). The settings on record: FGF10 binding, fluorescence 635 nm, higher = more signal.
Assay [16] relates to glycogen synthase kinase-3 (GSK3A per assay name; protocol says GSK3B). Description: compounds binding glycogen synthase kinase-3 – biochemical, small-molecule microarray, 635 nm fluorescence, GSK3A, primary screen (AID 1103). Note: the record names both GSK3A and GSK3B. As to conditions: fluorescence 635 nm, higher = more signal.
Assay [17] concerns the target Epidermal growth factor receptor (Homo sapiens) (UniProt P00533). Description: compounds binding epidermal growth factor receptor – biochemical, small-molecule microarray, 635 nm fluorescence, primary screen (AID 1104).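 Note: score merges 667 nm emission intensity with spot signal to noise over triplicate slides.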 As to conditions: EGFR binding, higher = more signal.
Assay [18] concerns the target Follistatin-related protein 3 (Homo sapiens) (UniProt O95633). As to the kind of experiment: compounds binding follistatin-related protein 3 – biochemical, small-molecule microarray, 635 nm fluorescence, primary screen (AID 1105).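 Note: score merges emission near 667 nm and signal to noise per printed spot across three slides.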 The settings on record: FSTL3 binding, higher = more signal.
The target of assay [19] is Dickkopf-related protein 1 (Homo sapiens) (UniProt O94907). Description: small molecules binding DKK1 protein – biochemical, small-molecule microarray, 635 nm fluorescence scan, primary screen (AID 1106).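 Note: score merges emission near 667 nm with signal to noise over three replicate slides.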 The settings on record: higher = more signal.
Assay [20] deals with Inhibin beta A chain (activin A). Description: small molecules binding activin A – biochemical, small-molecule microarray, 635 nm fluorescence scan, primary screen (AID 1107).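 Note: mouse activin A protein probed at 4.33 µg/mL on printed slides; score merges bound-protein fluorescence near 667 nm with spot signal-to-noise.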 As to conditions: INHBA, higher = more signal.

Active and inactive are the calls of the source.

Chain of Neurogenic locus notch homolog protein 3 (Homo sapiens) (Q9UM47 whole entry, looked up): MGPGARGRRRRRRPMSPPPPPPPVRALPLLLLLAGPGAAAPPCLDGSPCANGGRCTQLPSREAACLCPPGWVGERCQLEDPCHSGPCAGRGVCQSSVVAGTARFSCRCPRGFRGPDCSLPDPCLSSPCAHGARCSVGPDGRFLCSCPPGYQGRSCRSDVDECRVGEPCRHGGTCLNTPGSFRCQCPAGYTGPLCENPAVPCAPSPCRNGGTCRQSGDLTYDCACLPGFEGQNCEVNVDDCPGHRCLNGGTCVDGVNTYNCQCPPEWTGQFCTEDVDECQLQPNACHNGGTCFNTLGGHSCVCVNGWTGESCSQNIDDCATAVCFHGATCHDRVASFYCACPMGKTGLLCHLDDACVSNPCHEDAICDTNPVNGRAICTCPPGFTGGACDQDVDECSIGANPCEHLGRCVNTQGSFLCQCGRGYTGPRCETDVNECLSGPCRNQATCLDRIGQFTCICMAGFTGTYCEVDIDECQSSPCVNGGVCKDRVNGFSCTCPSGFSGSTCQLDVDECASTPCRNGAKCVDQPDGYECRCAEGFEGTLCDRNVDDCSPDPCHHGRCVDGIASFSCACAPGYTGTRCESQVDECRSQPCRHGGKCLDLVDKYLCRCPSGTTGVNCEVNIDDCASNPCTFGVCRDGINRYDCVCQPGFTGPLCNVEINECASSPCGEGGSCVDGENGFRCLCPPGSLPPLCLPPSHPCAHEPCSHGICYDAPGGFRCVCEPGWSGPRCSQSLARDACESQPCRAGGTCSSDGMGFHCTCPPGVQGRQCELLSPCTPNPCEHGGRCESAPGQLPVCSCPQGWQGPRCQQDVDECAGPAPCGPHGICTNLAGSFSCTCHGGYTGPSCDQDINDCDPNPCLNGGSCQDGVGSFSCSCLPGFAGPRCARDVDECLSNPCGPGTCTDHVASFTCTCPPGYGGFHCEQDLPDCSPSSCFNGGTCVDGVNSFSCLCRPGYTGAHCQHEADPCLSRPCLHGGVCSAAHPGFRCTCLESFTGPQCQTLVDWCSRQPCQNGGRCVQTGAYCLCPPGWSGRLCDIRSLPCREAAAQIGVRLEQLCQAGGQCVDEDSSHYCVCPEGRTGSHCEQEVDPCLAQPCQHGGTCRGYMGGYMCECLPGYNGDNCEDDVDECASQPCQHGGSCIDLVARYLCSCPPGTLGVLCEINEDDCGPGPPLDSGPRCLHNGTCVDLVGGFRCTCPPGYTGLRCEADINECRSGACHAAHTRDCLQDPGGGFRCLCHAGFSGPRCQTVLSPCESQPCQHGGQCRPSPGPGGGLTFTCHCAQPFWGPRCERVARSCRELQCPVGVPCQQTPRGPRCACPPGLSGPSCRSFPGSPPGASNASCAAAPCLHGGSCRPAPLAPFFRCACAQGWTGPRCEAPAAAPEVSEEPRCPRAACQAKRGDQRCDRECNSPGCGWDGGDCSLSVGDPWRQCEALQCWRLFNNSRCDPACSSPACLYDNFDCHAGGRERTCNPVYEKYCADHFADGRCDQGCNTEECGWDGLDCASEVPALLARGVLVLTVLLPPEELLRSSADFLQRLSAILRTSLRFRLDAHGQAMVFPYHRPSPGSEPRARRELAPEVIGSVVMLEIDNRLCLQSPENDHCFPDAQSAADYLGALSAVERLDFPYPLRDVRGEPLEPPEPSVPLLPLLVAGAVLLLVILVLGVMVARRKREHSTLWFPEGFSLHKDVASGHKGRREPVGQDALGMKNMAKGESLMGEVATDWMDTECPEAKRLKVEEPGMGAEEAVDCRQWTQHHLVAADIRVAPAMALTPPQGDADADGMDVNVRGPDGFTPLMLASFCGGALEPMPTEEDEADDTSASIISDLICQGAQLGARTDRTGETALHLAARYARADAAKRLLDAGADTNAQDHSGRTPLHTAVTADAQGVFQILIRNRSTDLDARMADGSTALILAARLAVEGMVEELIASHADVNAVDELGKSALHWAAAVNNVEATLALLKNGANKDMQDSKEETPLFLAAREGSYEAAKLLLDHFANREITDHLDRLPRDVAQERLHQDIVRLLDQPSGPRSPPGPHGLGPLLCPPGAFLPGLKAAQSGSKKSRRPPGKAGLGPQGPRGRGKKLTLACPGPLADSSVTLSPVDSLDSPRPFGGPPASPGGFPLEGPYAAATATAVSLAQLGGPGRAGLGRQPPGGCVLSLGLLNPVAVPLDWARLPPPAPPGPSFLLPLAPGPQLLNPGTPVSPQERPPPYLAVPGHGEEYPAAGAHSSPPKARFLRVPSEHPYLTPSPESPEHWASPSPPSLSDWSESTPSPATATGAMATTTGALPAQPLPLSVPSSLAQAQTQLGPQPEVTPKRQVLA
Chain of Fibroblast growth factor 10 (Homo sapiens) (O15520 whole entry, looked up): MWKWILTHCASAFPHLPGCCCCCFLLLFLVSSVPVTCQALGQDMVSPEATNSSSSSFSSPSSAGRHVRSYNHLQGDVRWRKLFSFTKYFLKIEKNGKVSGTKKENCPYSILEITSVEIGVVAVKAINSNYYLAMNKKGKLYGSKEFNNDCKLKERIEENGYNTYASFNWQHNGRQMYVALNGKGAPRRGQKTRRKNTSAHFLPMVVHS
Chain of Dickkopf-related protein 1 (Homo sapiens) (O94907 whole entry, looked up): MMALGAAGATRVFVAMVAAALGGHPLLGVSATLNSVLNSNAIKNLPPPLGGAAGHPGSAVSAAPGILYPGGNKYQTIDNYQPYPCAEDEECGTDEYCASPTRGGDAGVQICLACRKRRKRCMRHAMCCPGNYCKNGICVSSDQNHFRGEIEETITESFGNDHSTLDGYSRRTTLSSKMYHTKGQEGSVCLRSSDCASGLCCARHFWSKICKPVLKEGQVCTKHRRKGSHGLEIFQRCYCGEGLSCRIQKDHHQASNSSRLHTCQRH
Chain of Epidermal growth factor receptor (Homo sapiens) (P00533 whole entry, looked up): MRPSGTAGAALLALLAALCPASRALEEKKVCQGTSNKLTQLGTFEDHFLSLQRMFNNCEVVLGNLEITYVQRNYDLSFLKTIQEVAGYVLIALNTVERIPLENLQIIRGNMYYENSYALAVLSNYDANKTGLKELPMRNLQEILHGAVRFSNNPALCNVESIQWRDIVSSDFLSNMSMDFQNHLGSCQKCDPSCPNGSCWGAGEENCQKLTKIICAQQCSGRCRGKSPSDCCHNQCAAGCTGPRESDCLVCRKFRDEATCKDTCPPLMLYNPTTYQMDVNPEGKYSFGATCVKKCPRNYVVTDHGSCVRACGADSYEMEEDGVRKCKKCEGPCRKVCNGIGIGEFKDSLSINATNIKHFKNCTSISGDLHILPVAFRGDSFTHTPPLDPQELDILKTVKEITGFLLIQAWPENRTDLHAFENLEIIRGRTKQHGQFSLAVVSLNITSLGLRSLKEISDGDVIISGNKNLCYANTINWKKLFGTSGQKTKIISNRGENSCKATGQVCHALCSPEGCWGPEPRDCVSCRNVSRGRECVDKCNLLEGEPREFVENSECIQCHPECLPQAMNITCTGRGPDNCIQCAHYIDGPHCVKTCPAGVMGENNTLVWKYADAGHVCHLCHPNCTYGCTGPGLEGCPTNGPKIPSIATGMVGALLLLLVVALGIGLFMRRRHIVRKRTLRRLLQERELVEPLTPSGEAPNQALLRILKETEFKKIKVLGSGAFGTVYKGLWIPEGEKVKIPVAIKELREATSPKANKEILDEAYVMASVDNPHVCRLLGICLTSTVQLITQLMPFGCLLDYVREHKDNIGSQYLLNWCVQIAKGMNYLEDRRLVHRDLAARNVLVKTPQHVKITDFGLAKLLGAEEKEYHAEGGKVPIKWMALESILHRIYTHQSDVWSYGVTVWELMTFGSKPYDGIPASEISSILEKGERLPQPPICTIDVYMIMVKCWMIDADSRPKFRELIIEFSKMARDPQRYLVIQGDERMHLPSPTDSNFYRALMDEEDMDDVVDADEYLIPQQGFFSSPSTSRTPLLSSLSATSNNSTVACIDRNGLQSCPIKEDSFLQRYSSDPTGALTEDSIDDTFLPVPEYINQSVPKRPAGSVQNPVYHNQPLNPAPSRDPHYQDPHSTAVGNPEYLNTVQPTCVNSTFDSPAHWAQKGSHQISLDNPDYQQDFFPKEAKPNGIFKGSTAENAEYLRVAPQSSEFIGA
Chain of Follistatin-related protein 3 (Homo sapiens) (O95633 whole entry, looked up): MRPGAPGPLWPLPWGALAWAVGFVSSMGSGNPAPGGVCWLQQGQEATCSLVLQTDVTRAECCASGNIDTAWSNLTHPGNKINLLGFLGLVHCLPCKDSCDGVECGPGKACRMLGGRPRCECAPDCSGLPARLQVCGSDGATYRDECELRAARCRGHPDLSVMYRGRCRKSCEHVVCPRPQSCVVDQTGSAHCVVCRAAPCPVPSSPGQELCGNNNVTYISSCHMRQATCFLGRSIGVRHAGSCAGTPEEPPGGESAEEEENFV
Chain of Torsin-1A-interacting protein 2 (Homo sapiens) (Q8NFQ8 whole entry, looked up): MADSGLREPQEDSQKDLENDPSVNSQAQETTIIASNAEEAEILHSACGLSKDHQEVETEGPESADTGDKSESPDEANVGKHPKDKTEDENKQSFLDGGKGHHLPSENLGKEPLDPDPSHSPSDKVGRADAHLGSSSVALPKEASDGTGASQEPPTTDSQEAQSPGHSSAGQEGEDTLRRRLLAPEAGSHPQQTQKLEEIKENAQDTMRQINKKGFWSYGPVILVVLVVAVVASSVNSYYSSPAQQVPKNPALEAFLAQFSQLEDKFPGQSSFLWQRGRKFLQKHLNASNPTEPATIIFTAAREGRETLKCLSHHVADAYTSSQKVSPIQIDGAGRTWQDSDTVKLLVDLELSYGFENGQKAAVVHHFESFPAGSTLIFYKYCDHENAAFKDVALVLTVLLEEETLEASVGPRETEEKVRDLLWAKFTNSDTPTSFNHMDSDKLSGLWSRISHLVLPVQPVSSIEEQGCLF

In the case of `COCCOC(=O)N1C(=O)[C@@]2(c3cc(C#CC4=CCCCC4)ccc31)[C@H](C(=O)NC[C@H](O)c1ccccc1)[C@H]1C(=O)O[C@H](c3ccccc3)[C@H](c3ccccc3)N1[C@@H]2c1ccc(OCCO)cc1`, the composite z-score was 1.54 in [1]; 2.41 in assay [5]; -0.003 in assay [7]; 1.85 in assay [8]; 1.13 in [9]; -0.144 in assay [10]. Also, the composite z-score in assay [11] is 0.915; in assay [12], -0.18; in assay [13], 0.226; in [15], 1.29; in [16] it was 1.28; in assay [17], 0.483. Further, the composite z-score turned out to be 1.37 in assay [18], 0.817 in [19] and 0.49 in assay [20]. Moreover, the z-score was 2.15 (inactive) in assay [2]; 1.44 (inactive) in assay [3]; 4.41 (inactive) in assay [4]; -0.662 (inactive) in assay [6]; -0.718 (inactive) in assay [14].
Turning to `C=CCC(OC(C)=O)[C@@H]1[C@@H](N(Cc2ccc(-c3cccc(C(F)(F)F)c3)o2)C(=O)Cc2ccc(F)cc2)c2cc(OCCCO)ccc2N1C(=O)c1ccc(-c2ccccc2)cc1` (stereo not given in full), the composite z-score in assay [1] was -0.621; in assay [5], 0.239; in assay [7], -0.166; in assay [8] it was -0.325; in assay [9], -0.362; in assay [10], -0.238. The composite z-score in [11] was 0.18; in [12], -0.0567; in assay [13] it was 0.494; in assay [15] it was -0.204; in [16], -0.847; in assay [17], -0.736. Moreover, the figures for the composite z-score in assay [18], in assay [19] and in assay [20] were -0.198, -0.0679 and 1.32, respectively. In addition, the z-score in assay [2] is -0.182 (inactive); in assay [3] it was -0.258 (inactive); in assay [4] it was -0.507 (inactive); in assay [6], -1.33 (inactive); in [14], -0.291 (inactive).
With `COCC(=C=CC[C@H](O)c1ccc(OCCO)cc1)C[C@H](O)c1ccccn1`, the composite z-score in assay [1] was 0.546; in assay [5], 1.38; in [7], -0.0216; in assay [8] it was 0.0559; in assay [9] it was -0.457; in assay [10] it was -0.235. Moreover, the composite z-score was 0.338 in [11]; -0.169 in assay [12]; -0.201 in assay [13]; -0.198 in assay [15]; 0.208 in assay [16]; -0.829 in assay [17]. In addition, the composite z-score in assay [18] was -0.293; in [19] it was -0.326; in assay [20] it was 0.403. In addition, the z-score in [2] is 0.725 (inactive); in assay [3], -1.05 (inactive); in [4] it was -0.352 (inactive); in assay [6], 1.06 (inactive); in assay [14], 0.0572 (inactive).
For `COc1cc(CO)cc(I)c1O[C@H]1C=C(C(=O)NCCO)C[C@@H](N(CC2CCCCC2)C(=O)c2cc3ccccc3oc2=O)[C@@H]1O`, the composite z-score is -0.449 in [1]; 0.0986 in [5]; -0.186 in assay [7]; 0.606 in [8]; -0.0481 in assay [9]; -0.0656 in [10]. Also, the composite z-score in assay [11] is -0.375; in [12] it was -0.34; in assay [13], -0.293; in [15] it was 0.975; in assay [16], 0.0996; in [17], 0.6. Besides, the composite z-score in assay [18] was 0.797; in [19] it was 0.174; in [20], 0.14. Moreover, the z-score in [2] was 0.411 (inactive); in assay [3], -0.858 (inactive); in assay [4], -0.393 (inactive); in assay [6], 2.1 (inactive); in assay [14], -0.00607 (inactive).
As to `C=CCC(OC(C)=O)[C@@H]1[C@@H](N(Cc2ccc(-c3ccccc3)cc2)C(=O)c2ccc(C)cc2)c2cc(OCCCO)ccc2N1C(=O)c1ccc(-c2ccccc2)cc1` (stereo not given in full), the composite z-score in [1] was -0.173; in [5], 0.554; in assay [7] it was 0.0026; in assay [8] it was -0.404; in [9] it was -0.532; in assay [10], 0.039. The composite z-score in assay [11] was -0.151; in assay [12] it was 0.434; in assay [13], 0.536; in assay [15], 0.104; in assay [16], -0.176; in assay [17], -0.0222. Moreover, the composite z-score in assay [18] was -0.023; in assay [19] it was -0.0546; in assay [20] it was 1.42. Moreover, the z-score in assay [2] is -3.23 (inactive); in assay [3], -1.88 (inactive); in assay [4], -1.75 (inactive); in assay [6], 0.65 (inactive); in [14] it was -2.28 (inactive).
Turning to `C=C(COC)C(=O)CC[C@H](OC(=O)c1ccccc1-c1ccccc1C(=O)O)c1cccc(OCCO)c1`, the composite z-score in [1] was 1.54; in assay [5], 4.32; in assay [7], -0.195; in assay [8], 2.09; in assay [9] it was 0.985; in assay [10] it was 0.0004. The composite z-score in [11] was 1.74; in [12], -0.0615; in assay [13], -0.462; in assay [15], 1.71; in [16] it was 0.829; in assay [17], 0.397. The composite z-score is 1.33 in assay [18], 1.94 in assay [19] and 1.01 in [20]. Besides, the z-score in assay [2] is -22.6 (active); in assay [3], -20.5 (active); in [4] it was -3.63 (inactive); in [6], 0.573 (inactive); in [14] it was -3.03 (inactive).
Consider `CCCNC(=O)[C@@H]1c2ccccc2C(=O)N(Cc2cc(F)cc(C(F)(F)F)c2)[C@H]1c1ccc(CO)cc1`, for which the composite z-score in assay [1] came out at 1.54; in [5], 2.83; in assay [7], 0.0465; in assay [8], 1.66; in assay [9] it was 1.05; in assay [10] it was 0.289. The composite z-score amounted to 1.54 in assay [11]; 0.792 in assay [12]; 0.853 in assay [13]; 0.926 in assay [15]; 1.29 in assay [16]; 0.497 in [17]. The composite z-score in assay [18] was found to be 1.35; in assay [19], 0.677; in assay [20], 1.05. Further, the z-score was -1.15 (inactive) in assay [2]; -2.49 (inactive) in assay [3]; -1.36 (inactive) in assay [4]; 1.97 (inactive) in assay [6]; -1.26 (inactive) in [14].
For the molecule `C=CCC(OC(C)=O)[C@@H]1[C@@H](N(Cc2cc3ccccc3o2)C(=O)Cc2ccc(F)cc2)c2cc(OCCCO)ccc2N1C(=O)c1ccc(-c2ccccc2)cc1` (stereo not given in full), the composite z-score in [1] is -1.44; in assay [5] it was 0.292; in assay [7], -0.0598; in assay [8], -0.737; in [9], -1.02; in assay [10] it was -0.178. The composite z-score is -0.271 in assay [11]; -0.168 in [12]; 0.512 in [13]; -0.251 in assay [15]; -0.708 in [16]; -0.162 in assay [17]. For the same molecule, the composite z-score was -0.346 in assay [18], 0.0578 in assay [19] and 1.18 in [20]. For the same molecule, the z-score in assay [2] is -0.277 (inactive); in [3], -0.801 (inactive); in assay [4] it was -0.76 (inactive); in [6] it was 1.64 (inactive); in [14], -1.05 (inactive).
In the case of `C=CCC1=C[C@H]2[C@H]([C@@H]3C=C[C@]2(CC=C)C(=O)[C@]32CO2)[C@@]2(CO2)C1=O`, the composite z-score in assay [1] was determined as 0.388; in assay [5], 0.756; in assay [7], 0.233; in [8], 1.65; in assay [9], 0.183; in [10], 0.148. The composite z-score in assay [11] was 1.29; in assay [12], -0.354; in [13] it was -0.69; in [15], 1.14; in assay [16], -0.0104; in [17], 1.58. Also, the composite z-score was determined as 1.31 in [18], 1.8 in assay [19] and 1.9 in assay [20]. The z-score in assay [2] was 0.683 (inactive); in [3] it was -21.2 (active); in assay [4], -4.1 (inactive); in assay [6] it was 2.54 (inactive); in assay [14], -0.414 (inactive).

The record behind these values is PubChem BioAssay.
